# Results from PubChem BioAssay AID624417 (National Center for Advancing Translational Sciences (NCATS), 2012).
# Among all 410,000 compounds or so, about 6,400 (1.6%) were called active. Where a call stands in place of a potency, no number is given. About 20% were inconclusive and are not listed. The call rests on the fitted dose curve; in most records, active means well fitted inhibition curve with a large enough effect; inconclusive means small, poorly fitted or top-dose-only effect; inactive means no such curve, though single readings can be large or run the other way. Only a selection was taken, and actives are over-represented in it overall.
# Biological target: Glucagon-like peptide 1 receptor (Homo sapiens) (UniProt P43220)
# Sequence (P43220 whole entry, looked up): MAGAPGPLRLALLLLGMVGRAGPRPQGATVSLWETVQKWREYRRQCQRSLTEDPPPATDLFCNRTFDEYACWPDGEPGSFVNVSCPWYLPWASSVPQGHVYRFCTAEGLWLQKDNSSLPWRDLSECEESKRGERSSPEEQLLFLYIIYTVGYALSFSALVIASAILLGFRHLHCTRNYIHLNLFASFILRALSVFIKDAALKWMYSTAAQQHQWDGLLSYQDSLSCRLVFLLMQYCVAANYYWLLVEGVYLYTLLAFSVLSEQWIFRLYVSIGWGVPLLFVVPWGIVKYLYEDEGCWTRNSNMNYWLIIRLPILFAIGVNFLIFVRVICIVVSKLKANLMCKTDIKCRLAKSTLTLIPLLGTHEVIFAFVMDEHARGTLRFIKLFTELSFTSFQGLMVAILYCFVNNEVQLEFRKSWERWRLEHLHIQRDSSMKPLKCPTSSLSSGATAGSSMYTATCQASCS
# Test: qHTS of GLP-1 Receptor Inverse Agonists (Inhibition Mode); further: nearly all actives have a fitted effect of over 55% in size
# Conditions: HEK293 GLP-1R CRE-luciferase, luminescence, 24 h; series mostly up to 38.3 µM
# Excerpt: The overall goal of this project was to develop a novel assay for discovering small molecule ligands for class B1 G protein-coupled receptors (GPCRs). Very few agonists (or inverse agonists in inhibition mode) with generally weak activity for this entire group of physiologically important receptors are known to date. To establish proof-of-principle that this critical bottleneck can be overcome with a suitable screening approach, our studies focused on the class B1 receptor for glucagon-like peptide-1 (GLP-1R), a potential therapeutic target for diabetes and neurodegenerative disease. The assay was developed using a cell-based functional readout. Toward this goal, stably transfected HEK293 cell clones were established that co-express (i) a cAMP-responsive luciferase reporter gene, and (ii) constitutively active GLP-1R that upon ligand interaction inhibit (inverse agonists) the luciferase activity. In addition, two control cell lines were developed: (i) one that express only the cAMP-responsive reporter gene to enable initial exclusion of GLP-1R independent effects of candidate probes; and (ii) one with the reported gene cloned with another constitutively active orphan receptor GPR119 to enable exclusion of GLP-1R independent inhibitor effects of candidate inverse agonists. To that end, this assay was optimized for 1536-well format and screened against the MLSMR. […] NIH Molecular Libraries Probe Production Network [MLPCN] NIH Chemical Genomics Center [NCGC] Grant: NS064851 PI Name: Martin Beinborn, Tufts Medical Center
# Six ul of cell suspension (200 cells/uL in DMEM + 10% Nu serum + 1% pen-strep) is dispensed in a white solid 1536-well plate. The plates are incubated for 12 hours at 37 deg C at 5% CO2 followed by addition of 23 nL compounds. After 24 hr incubation at 37 deg C and 5% CO2, 3 uL of luciferase assay detection reagent is added. A luminescence read is obtained on the PerkinElmer Viewlux after 12 min incubation at room temperature.
# Potency means the concentration at half of the fitted maximal effect.
row,Structure (SMILES),Potency
1,O=C(COC(=O)c1ccccc1)Nc1ccc(Cl)cc1C(=O)c1ccccc1,inactive
2,CC12CCC(O)CC1CCC1C2CCC2(C)C(C(=O)CC(O)C(F)(F)F)CCC12 (stereo not given),inactive
3,C=C(C)C1(CCCC)C(=O)NC(=S)NC1=O,inactive
4,CC(=O)NCC1=C(c2ccc3ccccc3c2)C[C@@H]2CC[C@H]1N2Cc1ccco1,inactive
5,CSCCC(c1nnnn1C(C)(C)C)N1CCC(n2c(=O)[nH]c3ccccc32)CC1 (stereo not given),inactive
6,O=C(CN1CCCCC1)Nc1ccc(Br)cc1C(=O)c1ccccc1Cl,10 µM [GLP-1R form is constitutively active] (active)
7,CC(=O)C1(O)CCC2C3CCC4=C(Cl)C(=O)CCC4(C)C3CCC21C (stereo not given),inactive
8,O=C1NCN(c2ccccc2)C12CCN(C(c1cccs1)c1nnnn1C1CCCCC1)CC2 (stereo not given),inactive
9,Cc1ccsc1C(=O)C1CCCN(Cc2ccc(O)cc2)C1 (stereo not given),inactive
10,COc1cccc(-c2nc3ccc(N4CCN(C)CC4)cc3[nH]2)c1,1.12 µM (active)
11,O=c1c2ccccc2nc(/C=C/c2ccco2)n1-c1ccccc1O,11.2 µM (active)
12,CCOC(=O)CNC(=O)N1Cc2cc(N3CCCCC3)ccc2-n2nncc2C1,inactive
13,CC1([N+](=O)[O-])COP(=O)(Nc2ccc(F)cc2)OC1 (stereo not given),inactive
14,CC1CCCN1CCC(C(N)=O)(c1ccccc1)c1ccccc1 (stereo not given),inactive
15,S=C(NCCc1ccccc1)N1Cc2cc(N3CCOCC3)ccc2-n2nncc2C1,inactive
16,COc1ccc(C2CC(c3cccs3)=NN2c2nc(C)c(C(C)=O)s2)cc1OC (stereo not given),inactive
17,COC(=O)C1=C(c2ccc(OCc3ccccc3)cc2)C[C@@H]2CC[C@H]1N2C(=O)NCc1cccc(F)c1,4.47 µM (active)
18,COc1cc(C(=O)N2Cc3ccc(Br)cc3-n3nncc3C2)cc(OC)c1OC,inactive
19,CCC(C)(O)C(=O)OC1C(=O)OC2CC3C(C)=CC(=O)C(O)C3(C)C3C4(O)OCC23C1C(C)C4O (stereo not given),inactive
20,COC(=O)C1=C(c2ccc(OCc3ccccc3)cc2)C[C@@H]2CC[C@H]1N2C(=O)NCc1ccc(Cl)cc1,inactive
21,COc1ccc2c(c1)NP(=S)(c1ccccc1)N2 (stereo not given),inactive
22,COC(=O)CN(CCCl)P1(=O)OCCCN1CCCl (stereo not given),inactive
23,COC1C(O)C(C)OC(OC2CCC3(C=O)C(CCC4C3CCC3(C)C(C5=CC(=O)OC5)CCC43O)C2)C1O (stereo not given),inactive
24,CC1CC=CCC12C(=O)NC(=S)NC2=O (stereo not given),inactive
25,Cc1ccc(CN2CCCC(C(=O)c3ccc4c(c3)OCO4)C2)cc1C (stereo not given),11.2 µM (active)
